Reference: PubChem BioAssay (NCATS)
Inconclusive results are not listed. Active and inactive are the calls of the source. Unless noted, the rule behind the calls is not given here.

Legend:
[1] = qHTS profiling of the MIPE4 collection as inhibitors of Plasmodium falciparum (3D7) proliferation (AID 743344);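 note: scaled between DMSO vehicle wells and 0.29 µM artemisinin as full inhibition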; details: P. falciparum 3D7 in erythrocytes, SYBR Green DNA fluorescence, 72 h; at 28.5 µM unless noted
In short: (§1)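 Parasite DNA was quantified by SYBR Green I fluorescence (ex 485, em 535 nm) after overnight lysis in saponin/Triton buffer at room temperature. Cultures at 0.3% parasitemia and 2.5% hematocrit were first exposed to compound for 72 h at 37 C; signals were normalised to artemisinin (0.29 uM) and vehicle wells.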

[2] = qHTS profiling of the MIPE4 collection as inhibitors of Plasmodium falciparum (DD2) proliferation (AID 743345); details: P. falciparum Dd2 in erythrocytes, SYBR Green DNA, 72 h; at 28.5 µM unless noted
In short: as §1

[3] = qHTS profiling of the MIPE4 collection as inhibitors of Plasmodium falciparum (DD2) proliferation (Rep 2) (AID 743346); details: P. falciparum Dd2 in erythrocytes, SYBR Green DNA, 72 h; at 28.5 µM unless noted
In short: as §1

[4] = qHTS profiling of the MIPE4 collection as inhibitors of Plasmodium falciparum (HB3) proliferation (AID 743347);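 note: plate controls were DMSO vehicle wells for no effect and artemisinin wells for full effect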; details: P. falciparum HB3 in erythrocytes, SYBR Green DNA, 72 h; at 28.5 µM unless noted
In short: as §1

[5] = High-throughput drug toxicity screening in the BPDCN cell line Gen2.2 (AID 1224824); details: Gen2.2 BPDCN cells; at 45.8 µM (top of the series) unless noted;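 note: cells exposed to compounds for 48 h before reading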
In short: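 Seed 500 exponentially growing Gen2.2 cells/well; add compounds by pin tool; incubate 48 h, 37 °C, 5% CO2; add CellTiter-Glo, 15 min RT; read luminescence. % activity vs DMSO (100%) and bortezomib (0%).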

[6] = High-throughput drug toxicity screening in the BPDCN cell line Cal-1 (AID 1224825); details: Cal-1 BPDCN cell viability, qHTS; at 45.8 µM (top of the series) unless noted
In short: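 Percent activity derived from CellTiter-Glo luminescence, scaling DMSO to 100% and 9.2 uM final bortezomib to 0%. BPDCN Cal-1 cells (500/well, RPMI plus 10% FBS) incubated with compounds 48 hours at 37C before reading.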

[7] = qHTS assay for measurement of the activity of small molecule inhibitors on Zika virus induced Caspase-3 activity in human astrocytoma cells (AID 1224859; active = well fitted curve in the direction sought with a large enough effect; an effect the other way counts as inactive or inconclusive;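 note: plate controls were ZIKV-infected untreated cells for no effect and uninfected cells for full effect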)
In short: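 Luminescent caspase-3/7 read-out (30 min reagent, room temperature) in human SNB-19 cells infected 6 h with ZIKV (2 FFU/cell) after 1 h compound pre-incubation; Data were normalised to uninfected and infected wells.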

[8] = qHTS Screen of the MIPE 4.0 Collection Against Ewings Sarcoma (RDES) (AID 1259252; active = well fitted curve in the direction sought with a large enough effect; an effect the other way counts as inactive or inconclusive; note: nearly all actives have a fitted effect of over 35% in size; note: potency is the fitted concentration of half-maximal effect)
In short: (§2)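 After a 4 h attachment period in RPMI/5% FBS, cells were pin-dosed with test compounds; DMSO served as negative and 9.2 uM bortezomib (final) as positive control. Luminescent CellTiter-Glo signal at 48 h defined viability.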

[9] = qHTS Screen of the MIPE 4.0 Collection Against Ewings Sarcoma (TC71) (AID 1259253; active = well fitted curve in the direction sought with a large enough effect; an effect the other way counts as inactive or inconclusive; note: nearly all actives have a fitted effect of over 40% in size; note: potency is the fitted concentration of half-maximal effect)
In short: as §2

[10] = qHTS Screen of the MIPE 4.0 Collection Against Ewings Sarcoma (EW8) (AID 1259255; active = well fitted curve in the direction sought with a large enough effect; an effect the other way counts as inactive or inconclusive; note: nearly all actives have a fitted effect of over 35% in size; note: potency is the fitted concentration of half-maximal effect;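 for viability: 100% = DMSO-treated cells and 0% = medium-only wells without cells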)
In short: as §2

[11] = qHTS Screen of the MIPE 4.0 Collection Against Ewings Sarcoma (TC32) (AID 1259256; active = well fitted curve in the direction sought with a large enough effect; an effect the other way counts as inactive or inconclusive; note: nearly all actives have a fitted effect of over 45% in size; note: potency is the fitted concentration of half-maximal effect)
In short: as §2

[12] = qHTS profiling for inhibitors of Plasmodium falciparum (HB3) proliferation (AID 743324; active = well fitted curve in the direction sought with a large enough effect; an effect the other way counts as inactive or inconclusive;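 note: 100% = DMSO vehicle wells and 0% = artemisinin-treated control wells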); details: Plasmodium falciparum HB3 blood-stage proliferation; at 28.7 µM (top of the series) unless noted
In short: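 SYBR Green fluorescence (485 ex/535 em) of lysed cultures, incubated overnight at room temperature in the dark, quantifies parasite DNA. Infected erythrocytes at 0.3% parasitemia and 2.5% hematocrit were exposed 72 h; values normalized to DMSO and 0.29 uM artemisinin controls.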

[13] = qHTS assay to identify small molecule inhibitors of chordoma cells - UCH-2 (AID 1259356; active = well fitted curve in the direction sought with a large enough effect; an effect the other way counts as inactive or inconclusive; note: % is set by controls: 0 for no effect and ±100 for the full control effect)
[14] = Identifying Small Molecule Inhibitors of Pancreatic Cancer Stem Cells (SN12C, Adherent) (AID 1259358; active = well fitted curve in the direction sought with a large enough effect; an effect the other way counts as inactive or inconclusive;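 note: cell survival measured after 48 h of compound exposure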)
In short: (§3)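 Adherent (2D) versus sphere (3D) formats; spheres generated 14 d in SCM beforehand. Compound transferred by pin tool after 4 h, 48 h incubation, CellTiter-Glo endpoint.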

[15] = Identifying Small Molecule Inhibitors of Pancreatic Cancer Stem Cells (SN12C, Spheroid) (AID 1259360; active = well fitted curve in the direction sought with a large enough effect; an effect the other way counts as inactive or inconclusive;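 note: 100% = DMSO-treated cells and 0% = wells without cells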); details: Potency: SN12C spheroid viability
In short: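 Viability is scored by CellTiter-Glo luminescence 48 h after dosing, expressed as percent activity against vehicle and no-cell references. Spheroid formats rely on cells cultured 14 days in stem cell media beforehand.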

[16] = Identifying Small Molecule Inhibitors of Pancreatic Cancer Stem Cells (A278, Adherent) (AID 1259361; active = well fitted curve in the direction sought with a large enough effect; an effect the other way counts as inactive or inconclusive;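 note: viability read after 48 h compound exposure; nearly all actives have a fitted effect of over 35% in size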;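 for viability (% of control): 100% = DMSO-treated cells and 0% = cell-free media-only wells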)
In short: as §3

[17] = qHTS assay for measurement of the activity of small molecule inhibitors on Zika virus induced Caspase-3 activity in human iPSC derived neural progenitor cells (hNPCs) (AID 1224857; active = well fitted curve in the direction sought with a large enough effect; an effect the other way counts as inactive or inconclusive; note: nearly all actives have a fitted effect of over 65% in size; note: potency is the fitted concentration of half-maximal effect)
In short: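 Percent inhibition of virus-induced caspase-3/7 luminescence (Caspase-Glo), scaled between uninfected cells and Zika-infected cells. hNPCs received compound 1 hr before ZIKV at 2 FFU/cell, with 6 hours infection at 37 C.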

[18] = P-glycoprotein substrates identified in KB-3-1 adenocarcinoma cell line, qHTS therapeutic library screen (AID 1346986; active = well fitted curve in the direction sought with a large enough effect; an effect the other way counts as inactive or inconclusive; note: nearly all actives have a fitted effect of over 60% in size)
In short: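 Dose-response cytotoxicity, KB-3-1 vs P-gp-high KB-8-5-11, no colchicine in assay medium. Read: CellTiter-Glo at 72 h.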

Row | Structure (SMILES) | parasite growth, % of DMSO control [1] [%] | parasite growth remaining, % of DMSO control (lower = more inhibition) [2] [%] | parasite growth, % of control (lower = inhibition) [3] [%] | growth, % of control [4] [%] | cell viability, % of control (lower = more cytotoxic) [5] [%] | viability (% of control) [6] [%] | Potency [7] | Potency [8] | Potency [9] | Potency [10] | Potency [11] | remaining proliferation (% of control), lower = more inhibition [12] [%] | outcome [13] | Potency [14] | Potency [15] | IC50 (viability decrease) [16] | Potency [17] | Potency [18]
1 | CN(C)CCN(Cc1ccc(Cl)cc1)c1ccccn1 | 38.2 | 50.5 | 28.6 | 53 | 86.6 | 37.6 | inactive | 23.5 µM (active) | 20.9 µM (active) |  |  |  |  |  |  |  |  | 
2 | OC(c1cc(C(F)(F)F)nc2c(C(F)(F)F)cccc12)C1CCCCN1 (stereo not drawn) | 11 | 9.36 |  | 61.8 | 9.36 | 7.54 | inactive |  | 20.9 µM (active) | 20.9 µM (active) | 26.4 µM (active) |  |  |  |  |  |  | 
3 | COc1cc2c(cc1OC)CC(=O)N(CCCN(C)C[C@H]1Cc3cc(OC)c(OC)cc31)CC2 | 92 | 98.4 | 55.5 | 79.8 | 163 | 106 | inactive | 16.6 µM (active) | 16.6 µM (active) |  |  | 77.1 | inactive | inactive | inactive | inactive |  | 
4 | CC(=O)N1CCN(c2ccc(OCc3nn(C)c(C)c3-c3cccc4c(CCCOc5cc(C)c(Cl)c(C)c5)c(C(=O)O)n(Cc5cccnc5)c34)cc2)CC1 | 5.72 | 15.1 | 13.7 | 6.27 | 7.74 | 2.47 | inactive | 20.9 µM (active) |  |  | 20.9 µM (active) |  |  |  |  |  |  | 
5 | CC[C@H](NC(=O)[C@H](C)NC)C(=O)N1C[C@@H](O)C[C@H]1Cc1c(-c2[nH]c3cc(F)ccc3c2C[C@H]2C[C@H](O)CN2C(=O)[C@H](CC)NC(=O)[C@H](C)NC)[nH]c2cc(F)ccc12 | 4.9 | 8.23 | 6.15 | 6.85 | 19.2 |  | inactive | inactive | inactive | inactive |  |  |  |  |  |  | inactive | inactive
6 | CC[C@H](CC#N)OC(=O)N[C@@H](C)c1cccc(NC(=O)Nc2ccc(-c3cnco3)c(OC)c2)c1 | 12.8 |  |  | 9.12 | 74.3 | 18.6 | inactive |  | 0.469 µM (active) | 0.469 µM (active) | 0.469 µM (active) |  |  |  |  |  |  | 
7 | CNC(=O)c1c(-c2ccc(F)cc2)oc2cc(N(CCO)S(C)(=O)=O)c(C3CC3)cc12 | 4.82 | 10.4 | 14.1 | 4.16 | 64.5 |  | inactive | 18.7 µM (active) |  |  | inactive |  |  |  |  |  | inactive | 
8 | CN1CC(=O)NC1=NC(=O)Nc1cccc(Cl)c1 | 78.1 | 83.9 | 23.4 | 98.8 | 3.29 |  | inactive | inactive |  | inactive | inactive |  |  |  |  |  | inactive | 
9 | Clc1ccc(C2(c3ccc(-c4cn[nH]c4)cc3)CCNCC2)cc1 | 4.5 | 9.74 | 12.8 | 4.19 | 16.8 |  |  | 14.8 µM (active) |  | 23.5 µM (active) | 20.9 µM (active) |  |  |  |  |  | inactive | 
10 | O=C(C=Cc1ccc(O)cc1)c1ccc(O)cc1O | 19.6 | 52.6 | 39.1 | 15.1 | 1.49 |  |  |  | 14.8 µM (active) | 20.9 µM (active) | 16.6 µM (active) |  |  |  |  |  | 1.66 µM (active) | 
11 | CC1CNc2c(cccc2S(=O)(=O)N[C@@H](CCCN=C(N)N)C(=O)N2CC[C@@H](C)C[C@@H]2C(=O)O)C1 (stereo partly drawn) | 82.3 | 91.3 | 101 | 86.9 | 225 |  | inactive | 9.35 µM (active) |  |  | 14.8 µM (active) |  |  |  |  |  | inactive | 
12 | c1ccc(-c2oc3ncnc(NC[C@@H]4CCCO4)c3c2-c2ccccc2)cc1 | 36.2 | 72.4 | 41.6 | 19.8 | 343 |  |  |  | 23.5 µM (active) | 18.7 µM (active) | 20.9 µM (active) |  |  |  |  |  | inactive | 
13 | CCN(CC)CCCCNc1nc2cc(Cl)c(Cl)cc2nc1-c1ccc(-c2cccs2)s1 | 9.66 | 10.5 | 19.1 | 5.94 | 5.29 |  | inactive |  |  | 23.5 µM (active) | 18.7 µM (active) | 4.08 |  |  |  | 23.5 µM (active) | inactive | 
14 | CO[C@H]1/C=C\O[C@@]2(C)Oc3c(C)c(O)c4c(O)c(c5c(nc6cc(C)ccn65)c4c3C2=O)NC(=O)C(C)=CC=C[C@H](C)[C@H](O)[C@@H](C)[C@@H](O)[C@@H](C)[C@H](OC(C)=O)[C@H]1C | 11 | 31.8 | 7.3 |  | 4.46 |  |  | inactive |  |  | inactive |  |  |  |  |  | inactive | 
